The supplement of paper PMC12282887
± gives the standard deviation of the averaged measurements.

Legend:
Test in all cases: promoter activity interaction Z-score (Lux/OD deviation from empty-vector control); higher = stronger promoter induction by the compound
[1] = system: E. coli BW25113 acrABp lux reporter
How it was run: (§1)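 Four 1:2 dilutions of each compound were tested in biological duplicates on E. coli BW25113 carrying low-copy luxCDABE promoter reporters, either wild type or deleted for one of three genes. Cultures of 40 µl LB Lennox in 384-well plates were kept at 37°C and read for OD600 and luminescence every 30 min for 12 h. Integration windows were 0–8 h for wild type and 1–9 h for deletion strains, and wells under 10% of the median growth value were discarded. The score is a Z-transformed residual of growth-normalised luminescence relative to a control fit.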

[2] = system: E. coli BW25113 micFp lux reporter
How it was run: as §1

[3] = system: E. coli BW25113 ompFp lux reporter
How it was run: as §1

[4] = system: E. coli BW25113 robp lux reporter
How it was run: as §1

[5] = system: E. coli BW25113 soxSp lux reporter
How it was run: as §1

[6] = system: E. coli BW25113 tolCp lux reporter
How it was run: as §1

[7] = 18.1 µg/ml, genetic background: wild type
[8] = 18.1 µg/ml, genetic background: ΔmarA
[9] = 18.1 µg/ml, genetic background: Δrob
[10] = 18.1 µg/ml, genetic background: ΔsoxS
[11] = 36.3 µg/ml, genetic background: wild type
[12] = 36.3 µg/ml, genetic background: ΔmarA
[13] = 36.3 µg/ml, genetic background: Δrob
[14] = 36.3 µg/ml, genetic background: ΔsoxS
[15] = 72.6 µg/ml, genetic background: wild type
[16] = 72.6 µg/ml, genetic background: ΔmarA
[17] = 72.6 µg/ml, genetic background: Δrob
[18] = 72.6 µg/ml, genetic background: ΔsoxS
[19] = 145.1 µg/ml, genetic background: wild type
[20] = 145.1 µg/ml, genetic background: ΔmarA
[21] = 145.1 µg/ml, genetic background: Δrob
[22] = 145.1 µg/ml, genetic background: ΔsoxS

## Oc1cc(O)c2c(c1)O[C@@H](c1ccc(O)c(O)c1)[C@H](O)C2 [Catechin]
[1]; [7]
  promoter activity interaction Z-score: 0.118 ± 0.17
[1]; [8]
  promoter activity interaction Z-score: -0.352 ± 0.15
[1]; [9]
  promoter activity interaction Z-score: 0.3299 ± 0.003
[1]; [10]
  promoter activity interaction Z-score: -0.306 ± 0.42
[1]; [11]
  promoter activity interaction Z-score: 0.149 ± 0.084
[1]; [12]
  promoter activity interaction Z-score: -1.14 ± 0.28
[1]; [13]
  promoter activity interaction Z-score: 0.394 ± 0.14
[1]; [14]
  promoter activity interaction Z-score: -0.191 ± 0.27
[1]; [15]
  promoter activity interaction Z-score: -0.243 ± 0.23
[1]; [16]
  promoter activity interaction Z-score: -0.35 ± 0.0073
[1]; [17]
  promoter activity interaction Z-score: 0.0378 ± 0.18
[1]; [18]
  promoter activity interaction Z-score: -0.0752 ± 0.23
[1]; [19]
  promoter activity interaction Z-score: -0.205 ± 0.27
[1]; [20]
  promoter activity interaction Z-score: -0.135 ± 0.26
[1]; [21]
  promoter activity interaction Z-score: 0.0277 ± 0.083
[1]; [22]
  promoter activity interaction Z-score: -0.364 ± 0.16
[2]; [7]
  promoter activity interaction Z-score: -0.45 ± 0.11
[2]; [8]
  promoter activity interaction Z-score: -0.0948 ± 0.022
[2]; [9]
  promoter activity interaction Z-score: -0.0243 ± 0.03
[2]; [10]
  promoter activity interaction Z-score: -0.43 ± 0.036
[2]; [11]
  promoter activity interaction Z-score: -0.372 ± 0.21
[2]; [12]
  promoter activity interaction Z-score: -0.115 ± 0.1
[2]; [13]
  promoter activity interaction Z-score: -0.0591 ± 0.057
[2]; [14]
  promoter activity interaction Z-score: -0.4729 ± 0.00069
[2]; [15]
  promoter activity interaction Z-score: -0.209 ± 0.095
[2]; [16]
  promoter activity interaction Z-score: -0.0545 ± 0.022
[2]; [17]
  promoter activity interaction Z-score: -0.0723 ± 0.19
[2]; [18]
  promoter activity interaction Z-score: -0.295 ± 0.12
[2]; [19]
  promoter activity interaction Z-score: -0.569 ± 0.15
[2]; [20]
  promoter activity interaction Z-score: -0.0791 ± 0.1
[2]; [21]
  promoter activity interaction Z-score: -0.0881 ± 0.0077
[2]; [22]
  promoter activity interaction Z-score: -0.263 ± 0.028
[3]; [7]
  promoter activity interaction Z-score: 0.365 ± 0.41
[3]; [8]
  promoter activity interaction Z-score: -0.591 ± 0.23
[3]; [9]
  promoter activity interaction Z-score: -0.0407 ± 0.17
[3]; [10]
  promoter activity interaction Z-score: -0.757 ± 0.35
[3]; [11]
  promoter activity interaction Z-score: 0.374 ± 0.65
[3]; [12]
  promoter activity interaction Z-score: -0.588 ± 0.15
[3]; [13]
  promoter activity interaction Z-score: 0.0282 ± 0.096
[3]; [14]
  promoter activity interaction Z-score: -0.571 ± 0.38
[3]; [15]
  promoter activity interaction Z-score: 0.326 ± 0.55
[3]; [16]
  promoter activity interaction Z-score: -0.202 ± 0.48
[3]; [17]
  promoter activity interaction Z-score: -0.391 ± 0.39
[3]; [18]
  promoter activity interaction Z-score: -0.391 ± 0.094
[3]; [19]
  promoter activity interaction Z-score: -0.0294 ± 0.93
[3]; [20]
  promoter activity interaction Z-score: -0.395 ± 0.18
[3]; [21]
  promoter activity interaction Z-score: 0.079 ± 0.47
[3]; [22]
  promoter activity interaction Z-score: -0.14 ± 0.27
[4]; [7]
  promoter activity interaction Z-score: 1.06 ± 0.79
[4]; [8]
  promoter activity interaction Z-score: -0.456 ± 0.041
[4]; [9]
  promoter activity interaction Z-score: 0.533 ± 0.081
[4]; [10]
  promoter activity interaction Z-score: 0.443 ± 0.12
[4]; [11]
  promoter activity interaction Z-score: 0.0214 ± 0.94
[4]; [12]
  promoter activity interaction Z-score: -0.758 ± 0.23
[4]; [13]
  promoter activity interaction Z-score: 0.0934 ± 0.32
[4]; [14]
  promoter activity interaction Z-score: 0.783 ± 1.1
[4]; [15]
  promoter activity interaction Z-score: 0.124 ± 0.48
[4]; [16]
  promoter activity interaction Z-score: -0.279 ± 0.31
[4]; [17]
  promoter activity interaction Z-score: -0.125 ± 0.14
[4]; [18]
  promoter activity interaction Z-score: -0.0104 ± 0.026
[4]; [19]
  promoter activity interaction Z-score: 0.00344 ± 0.46
[4]; [20]
  promoter activity interaction Z-score: 0.234 ± 0.22
[4]; [21]
  promoter activity interaction Z-score: -0.253 ± 0.025
[4]; [22]
  promoter activity interaction Z-score: 0.154 ± 0.41
[5]; [7]
  promoter activity interaction Z-score: -0.0785 ± 0.09
[5]; [8]
  promoter activity interaction Z-score: 0.187 ± 0.029
[5]; [9]
  promoter activity interaction Z-score: 0.051 ± 0.17
[5]; [10]
  promoter activity interaction Z-score: -0.175 ± 0.061
[5]; [11]
  promoter activity interaction Z-score: -0.0143 ± 0.021
[5]; [12]
  promoter activity interaction Z-score: 0.127 ± 0.097
[5]; [13]
  promoter activity interaction Z-score: 0.055 ± 0.095
[5]; [14]
  promoter activity interaction Z-score: -0.0693 ± 0.098
[5]; [15]
  promoter activity interaction Z-score: -0.0515 ± 0.13
[5]; [16]
  promoter activity interaction Z-score: 0.0702 ± 0.24
[5]; [17]
  promoter activity interaction Z-score: 0.012 ± 0.11
[5]; [18]
  promoter activity interaction Z-score: -0.155 ± 0.42
[5]; [19]
  promoter activity interaction Z-score: -0.342 ± 0.028
[5]; [20]
  promoter activity interaction Z-score: -0.0381 ± 0.14
[5]; [21]
  promoter activity interaction Z-score: -0.122 ± 0.12
[5]; [22]
  promoter activity interaction Z-score: -0.346 ± 0.37
[6]; [7]
  promoter activity interaction Z-score: 0.35 ± 1.1
[6]; [8]
  promoter activity interaction Z-score: 0.209 ± 0.5
[6]; [9]
  promoter activity interaction Z-score: 0.0748 ± 1.2
[6]; [10]
  promoter activity interaction Z-score: -0.253 ± 0.35
[6]; [11]
  promoter activity interaction Z-score: -0.149 ± 0.74
[6]; [12]
  promoter activity interaction Z-score: -0.0811 ± 0.12
[6]; [13]
  promoter activity interaction Z-score: 0.0597 ± 0.79
[6]; [14]
  promoter activity interaction Z-score: -0.531 ± 0.23
[6]; [15]
  promoter activity interaction Z-score: -0.323 ± 0.58
[6]; [16]
  promoter activity interaction Z-score: 0.371 ± 0.19
[6]; [17]
  promoter activity interaction Z-score: -0.107 ± 0.25
[6]; [18]
  promoter activity interaction Z-score: -0.249 ± 0.24
[6]; [19]
  promoter activity interaction Z-score: -0.897 ± 0.36
[6]; [20]
  promoter activity interaction Z-score: 0.397 ± 0.58
[6]; [21]
  promoter activity interaction Z-score: 0.104 ± 0.68
[6]; [22]
  promoter activity interaction Z-score: 0.637 ± 0.9
